Assay results as given in PubChem BioAssay (NCI).
Compounds without any hit were thinned out: in the full panel of roughly 83,000, 20% have a hit.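 Cells were grown in 96-well plates and exposed to the test compound at a single concentration for 48 hours; results are reported as percent growth, with values below 10 considered active.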 Unmarked numbers belong to inactive results. The source made the active and inactive calls.

Test system: SF-295 CNS
Assay: NCI-60 one-dose screen, 48 h (100 = growth as untreated, 0 = no growth, -100 = all killed)
Conditions: 10 µM unless noted

Row | Structure (SMILES) | growth
1 | CCOc1ccccc1/C=N\Nc1ccc(S(=O)(=O)c2ccc(N/N=C/c3ccccc3OCC)cc2)cc1 | 92.9%
2 | Nc1ccc(Cl)c([N+](=O)[O-])c1 | 96.7%
3 | Oc1ccc(N=Nc2nccs2)c(O)c1 | 40.3%
4 | O=C(N[C@@H]1CCCc2ccccc21)[C@H](CCC(=O)N1CCN(C2CCCCC2)CC1)N1C(=O)[C@@H](N2C(=O)OC[C@@H]2c2ccccc2)[C@H]1/C=C/c1ccccc1 | 30.3%
5 | Cc1ccc(NC(=S)/N=c2/n(-c3ccccc3)nc3n2CCN3C2=NCCN2)cc1 | 99.3%
6 | CCCCC1COc2cccc3c2N1C=C/C3=C\C(=O)n1ccc2ccccc21 (stereo not drawn) | 80.7%
7 | COc1cc(C)cc2oc3oc(=O)c(-c4nc5ccccc5s4)cc3c(=O)c12 | 98.9%
8 | O=C(Nc1ccccc1)Nc1ccc(C(=O)/C=C/c2ccc(N3CCCC3)cc2)cc1 | 73.4%
9 | COc1cc(C)cc2oc3oc(=N)c(C(=O)c4ccccc4)cc3c(=O)c12 | 106%
10 | CC[C@]12C=CCN3CC[C@@]4(c5ccc(OC)cc5N(C)[C@H]4[C@@](O)(C(=O)OC)[C@@H]1OC(=O)CCC(=O)N[C@H](Cc1c[nH]c4ccccc14)C(=O)OC)[C@@H]32 | -38.4% [100 µM] (active)
11 | CC(=O)OC[C@]12CC[C@@H]([C@@H](C)C(N)=O)[C@@H]1[C@H]1CC[C@@H]3[C@@]4(C)CC[C@H](OC(C)=O)C(C)(C)[C@@H]4CC[C@@]3(C)[C@]1(C)CC2 | -50.8% [100 µM] (active)
12 | O=c1c2c3c(sc2n2cnnc2n1Cc1ccccc1)CCCC3 | 57.1%
13 | COc1cc2c(c(OC)c1)C1c3cc(OC)ccc3NC(=O)N1CC2 (stereo not drawn) | 74%
14 | O=c1cc(-c2ccccc2)oc2cc(OCc3cn(Cc4ccc(F)cc4)nn3)cc(O)c12 | 10.4% [100 µM]
15 | CCN(CC)c1ccc2cc(NC(=O)OCCNC(=O)CCNC(=O)[C@H](CC(C)C)NC(=O)C(C)(C)NC(=O)C(C)(C)NC(=O)[C@H](CC(C)C)NC(=O)CCNC(=O)C(C)(C)NC(=O)[C@H](CC(C)C)NC(=O)CCNC(=O)[C@@](C)(CC)NC(=O)[C@H](C)NC(=O)CCNC(=O)C(C)(C)NC(=O)[C@H](C)NC(=O)[C@@H]3CCCN3C(=O)[C@@](C)(CC)NC(=O)[C@H](Cc3ccccc3)NC(=O)C3CCCN3C(=O)C(C)(C)NC(=O)C3CCCN3C(=O)C(C)(C)NC(C)=O)c(=O)oc2c1 (stereo partly drawn) | -84.7% (active)
16 | CCCCCCCCCCCCCC[n+]1cccc(C(N)=O)c1 | -30.9% (active)
17 | CCOC(CNC(=O)c1cccc([N+](=O)[O-])c1)OCC | 91.2%
18 | COc1ccc(/C=C/C=C\C(=O)c2ccc(-n3ccnc3)cc2)cc1 | 99.7%
19 | CCNc1cc2c(cc1Br)-c1ccccc1C2=O | 106%

Row | Structure (SMILES) | growth
20 | C[n+]1c(-c2ccccc2)c2cc(N)ccc2c2ccccc21 | 75.6%
21 | C/C=C/C1OC23CCCCC2C(C#N)(C(=N)O3)C1(C#N)C#N (stereo not drawn) | 110%
22 | Fc1cc2[nH]ncc2c2c3c(c(-c4cn[nH]c4)nc12)CCCC3 | 9.21% (active)
23 | CCOC(=O)c1nn(C2CCCCO2)c2ccc(NC(=O)CN3CCCC3)cc12 (stereo not drawn) | 98.5%
24 | Nc1nnc(CSc2nnc3n(Cc4ccccc4)c(=O)c4c5c(sc4n23)CCCC5)s1 | 276%
25 | O=S(=O)(NCc1ccccc1)c1ncnc2nc[nH]c12 | 104%
26 | c1cc2ccc1CNCCN1CCNCc3ccc(cc3)Oc3ccc(cc3)CNCCN(CCNCc3ccc(cc3)O2)CCNCc2ccc(cc2)Oc2ccc(cc2)CNCC1 | 6.02% (active)
27 | CS(=O)(=O)c1cccnn1 | 112%
28 | N=C(N)c1ccc(-c2ccc(-c3ccc(-c4cccs4)s3)s2)cc1F | 97.5%
29 | CCCSc1nc(N)nc2nc[nH]c12 | 120%
30 | C[C@H]1[C@H](C)CC[C@]2(C(=O)O)CC[C@]3(C)C(=CC[C@@H]4[C@@]5(C)C/C(=C/c6cccnc6)[C@H](O)C(C)(C)[C@@H]5CC[C@]43C)[C@H]12 | -27.3% [100 µM] (active)
31 | O=C1CC(c2ccccc2)Cc2nc3ccc(Br)cc3cc21 (stereo not drawn) | 17.2%
32 | C1=C[C@H]2O[C@@H]1c1ccc3[nH]ccc3c12 | 103%
33 | CCN(CC)c1ccc(/C=C/c2ccc3cc(C)ccc3[n+]2CC)cc1 | -22% (active)
34 | O=C(Nc1cc(F)cc2cccnc12)c1cnc(N2CCNCC2)cn1 | 89.3%
35 | C=CCCC1(C)NC(=O)NC1=O (stereo not drawn) | 95.7%
36 | CC(=O)Nc1ccc2nc3ccc(NC(C)=O)cc3[n+](-c3ccccc3)c2c1 | 121%
37 | CCCCCN(CCCCC)CCCCCCCCN1CCCc2ccccc21 | 80.1%
38 | O=C(O)c1cccc(CN2CCN(c3cc4c(cc3F)c(=O)c(C(=O)O)cn4C3CC3)CC2)c1O | 104%
